Where “and” joins values, the source holds several entries; their conditions need not be identical. Identical values can stand only once. Hit rate of the full screen: of about 16,000 compounds, about 5,700 (36%) were called active. Another 24% or so got no clear call; they are omitted. Some of the results follow. A number with no mark means an inactive call. Calls follow the shape of the dose curve; as a rule, active = well fitted curve in the direction sought with a large enough effect; inconclusive = small, poorly fitted or top-dose-only effect, or effect the other way; inactive = no such curve, though single readings can be large or run the other way.

The source of these data is PubChem BioAssay AID1851 (National Center for Advancing Translational Sciences (NCATS), 2009).
% is scaled to controls: 0 for no effect and ±100 for the full control effect.

The target in the experiment is Cytochrome P450 1A2 (Homo sapiens) (UniProt P05177). Put plainly: Cytochrome panel assay with activity outcomes. To be noted: recombinant CYP, pro-luciferin dealkylation, luminescence, p450-cyp1a2; series mostly up to 57.1 µM; activity, negative = inhibition: at the top concentration.
Chain of Cytochrome P450 1A2 (Homo sapiens) (P05177 whole entry, looked up): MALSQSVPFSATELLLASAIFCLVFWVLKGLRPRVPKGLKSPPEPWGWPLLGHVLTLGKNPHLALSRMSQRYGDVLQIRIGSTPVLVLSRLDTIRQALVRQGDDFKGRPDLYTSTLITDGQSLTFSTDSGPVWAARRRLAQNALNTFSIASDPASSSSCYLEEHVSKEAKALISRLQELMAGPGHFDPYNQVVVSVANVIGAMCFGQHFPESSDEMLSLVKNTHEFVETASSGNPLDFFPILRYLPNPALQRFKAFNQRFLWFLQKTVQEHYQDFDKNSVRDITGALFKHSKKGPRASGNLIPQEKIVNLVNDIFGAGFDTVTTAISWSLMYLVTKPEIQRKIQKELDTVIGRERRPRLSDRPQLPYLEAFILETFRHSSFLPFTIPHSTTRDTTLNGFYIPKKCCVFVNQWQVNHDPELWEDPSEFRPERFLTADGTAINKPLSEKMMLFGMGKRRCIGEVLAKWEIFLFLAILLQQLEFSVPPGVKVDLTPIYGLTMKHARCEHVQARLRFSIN
As a reminder, the AC50 is the midpoint of the concentration-response curve, whichever way the signal moves. Regarding `Cc1ccc(C(=O)/C=C/c2c[nH]c3ccccc23)cc1`, the half-maximal activity concentration (AC50) is 5.62 µM (active). Consider `CCNc1ncc2nc(C)c(=O)n(Cc3ccc(F)cc3)c2n1`, for which the AC50 is 1.58 µM (active). On to `Cc1ccccc1C(=O)NNC(=O)c1ccoc1C`, for which the “activity, negative = inhibition” value is -5.51%.

Take `COc1ccc(CCC(C)NC2C3CC4CC(C3)CC2C4)cc1` (centres undefined): the “activity, negative = inhibition” value was -18.9%.

In the case of `O=c1c(-c2cccc(Cl)c2)nc2cncnc2n1Cc1ccccc1`, the concentration at half-maximal activity (AC50) is 1 µM (active). In the case of `N[C@@H](C(=O)O)c1ccc(C(=O)O)cc1`, the “activity, negative = inhibition” value was 3.94%. For `COc1cccc(Nc2ncc3nc(C)c(=O)n(CCC#N)c3n2)c1`, the AC50 is 1.26 µM (active). `Cc1cc(NC(=O)C2CCCC2)n(-c2nc3ccccc3[nH]2)n1`: the AC50 was 2.82 µM (active).

With `O=C(CCc1ccccc1)NNC(=O)C1CCCCC1`, the “activity, negative = inhibition” value was -5.87%. As to `Cc1nc(N2CCOCC2)nc(N2CCN(c3ccccc3)CC2)c1[N+](=O)[O-]`, the AC50 is 7.08 µM (active).

For the molecule `Cc1ccc(-n2nnnc2SCC(=O)NNC(=O)c2ccco2)c(C)c1`, the “activity, negative = inhibition” value was -8.95%. As to `Clc1ccccc1CNCC1CCC(CNCc2ccccc2Cl)CC1` (centres undefined), the “activity, negative = inhibition” value was -6.82%. In the case of `CN1CCCC1CCNC1C2CC3CC(C2)CC1C3` (centres undefined), the “activity, negative = inhibition” value was -4.97%.

In the case of `Nc1ccccc1C#Cc1ccccc1`, the AC50 is 501 nM (active) and 1.58 µM (active). For the molecule `COC(=O)c1cc(OC)c(OC)cc1NC(=O)CSc1ccc(C)cc1`, the AC50 was 1.78 µM (active). On the same count and under the same terms, next, `COc1cccc(Cn2c(=O)c(-c3ccc(Cl)cc3)nc3cnc(OC)nc32)c1`: 3.98 µM (active). With `CC(=O)[C@@H](C)CCO[C@@]1(C)OCC[C@@H]1C`, the activity, negative = inhibition was -19.3% [at 11.4 µM]. `CS(=O)(=O)N1CCC[C@@]2(CCN(C(=O)Nc3cccc(F)c3)C2)C1`: the “activity, negative = inhibition” value was -25.2%. On to `Cc1cccc(C(=O)NNC(=O)C2CCCO2)c1` (centres undefined), for which the “activity, negative = inhibition” value was -3.1%. Turning to `O=C(c1cnccn1)N1CCC2(CC1)CN(c1ccccc1)C2`, the “activity, negative = inhibition” value is -2.2%. With `O=C(O)C[C@H](Cc1ccccc1Cl)C(=O)O`, the “activity, negative = inhibition” value was -17.6% [at 11.4 µM]. Turning to `CC(=O)Oc1cc(C(C)C)c(OCCN(C)C)cc1C`, the concentration at half-maximal activity (AC50) is 3.16 µM (active). `CC(C)(C)N1C(=O)[C@H]2[C@H]3[C@H](O)[C@H](O)C/C(=N/NC(=O)OCc4ccccc4)[C@@H]3CC[C@@H]2C1=O`: the activity, negative = inhibition was -5.49% [at 11.4 µM]. With `CC[C@@H]1OC(=O)[C@H](C)[C@H](O[C@@H]2C[C@](C)(OC)[C@H](O)[C@H](C)O2)[C@H](C)[C@H](O[C@@H]2O[C@@H](C)C[C@@H](N(C)C)[C@@H]2O)[C@](C)(O)C[C@H](C)C(=O)[C@H](C)[C@H](O)[C@]1(C)O`, the activity, negative = inhibition was -3.13% [at 25.6 µM]. In the case of `O=C(c1cccc(F)c1)N1CCC[C@@]2(CCN(c3cccc(-c4ccccc4)c3)C2)C1`, the AC50 is 15.8 µM (active). In the case of `C=CCn1c(SCC(=O)Nc2ncc(Cc3ccc(Br)cc3)s2)nnc1-c1ccncc1`, the “activity, negative = inhibition” value is -21.6%. For `CC(C)(C)c1[nH]nc2c1C(c1ccc(OC(=O)c3ccco3)cc1)C(C#N)=C(N)O2` (centres undefined), the AC50 is 31.6 µM (active). Consider `Cc1ccc(NC(=O)/C(=C\c2cccc([N+](=O)[O-])c2)NC(=O)c2cccs2)cc1`, for which the “activity, negative = inhibition” value was -27.3%. Take `C=CC[C@@H]1C=C[C@H](O/N=C2\c3cc(OC)ccc3O[C@H](c3cccc(OC)c3)[C@H]2O)[C@H](CO)O1`: the activity, negative = inhibition was -7.04% [at 11.4 µM]. In the case of `O=C1[C@H]2[C@H]3[C@H](O)[C@H](O)C/C(=N/OC[C@@H](O)COCc4ccco4)[C@H]3CC[C@@H]2C(=O)N1Cc1ccc2c(c1)OCO2`, the “activity, negative = inhibition” value was 6.71% [at 11.4 µM]. For `COC(=O)C1CSC(C(=O)OC)N1C(=O)Nc1c(C)cccc1C` (centres undefined), the “activity, negative = inhibition” value was -18.8%. For `CCOC(=O)c1c(NC(=O)Cn2cc([N+](=O)[O-])cn2)sc2c1CCC2`, the AC50 was 2.82 µM (active). On to `O=C(c1ccncc1)N1CCC2(CC1)CN(c1ccc(-c3ccccc3)cc1)C2`, for which the “activity, negative = inhibition” value is -10.2%.

For `O=C(O)c1cc2ccccc2c(Cc2cc3ccccc3c(C(=O)O)c2O)c1O` (tested in a mixture with another compound), the activity, negative = inhibition was -10.6% [at 25.6 µM]. With `CC(C)CNS(=O)(=O)c1cc(C(=O)N2CC(C)OC(C)C2)c(Cl)cc1Cl` (centres undefined), the “activity, negative = inhibition” value was 2.27%.

For `CCC(Sc1nc2cc3c(cc2c(=O)n1Cc1ccco1)OCO3)C(=O)Nc1ccccc1OC` (centres undefined), the “activity, negative = inhibition” value is -13.9%. On to `C/C(CCN1CCCc2nc(C)c(C)cc21)=N\OC[C@@H](C)[C@H](OCc1ccccc1)C(C)C`, for which the activity, negative = inhibition was -3.05% [at 11.4 µM].

On to `Cc1[nH]nc(N2CCCCCC2)c1[N+](=O)[O-]`, for which the AC50 is 2 µM (active). Take `Cc1sc(NC(=O)c2ccccc2)c(C(=O)NCCN(C)C)c1C`: the AC50 was 11.2 µM (active).

On to `CCN1CCCC1CNC(=O)C1c2cc(OC)c(OC)cc2C(=O)N(C)C1c1cccnc1` (centres undefined), for which the “activity, negative = inhibition” value is -18.2%.

As to `CC(=O)N1c2c(cc(Br)cc2S(=O)(=O)NCC2COc3ccccc3O2)CC1C` (centres undefined), the AC50 was 3.16 µM (active).

Turning to `COCCn1c(=O)c(-c2ccc(OC)cc2)nc2cnc(OC)nc21`, the concentration at half-maximal activity (AC50) is 3.16 µM (active).

For the molecule `Cc1cc(C)n2nc(SCC(=O)N/N=C/c3ccccc3F)nc2n1`, the AC50 was 15.8 µM (active). As for `Nc1nc2n[nH]nc2c(=O)[nH]1`, the “activity, negative = inhibition” value was -3.44% [at 25.6 µM].

As for `Cc1cc(C)c(S(=O)(=O)N2CCN(c3ccc([N+](=O)[O-])c(NCc4ccco4)c3)CC2)c(C)c1`, the “activity, negative = inhibition” value was -24.1%. In the case of `O=C1Nc2ccc(F)cc2C12SCCS2`, the AC50 was 15.8 µM (active). On the same count and under the same terms, as for `O=C(Cc1c[nH]c2ccccc12)OCC(=O)c1ccccc1`, the figure is 12.6 µM (active). In the case of `Cc1cccc(NC(=S)c2nc3ccccc3s2)c1`, the AC50 was 1.12 µM (active). For `C[C@@H]1C[C@@H]2[C@H]3CCC4=CC(=O)C=C[C@]4(C)[C@]3(Cl)[C@@H](O)C[C@@]2(C)[C@@]1(O)C(=O)CO`, the “activity, negative = inhibition” value is -1%.
